Shown are actives, neighbours in structure and some others; about 21% of the full set was active somewhere.
Shiga inhibitor: A qHTS for Small Molecule Inhibitors of Shiga Toxin. Vero cells, Shiga toxin protein synthesis inhibition reporter. inhibition, % at 38.7 µM. AID 2315, 2010. 290,000 tested, 9.2% active; in the data active = inhibition mostly above about 28%, no sharp cut-off; inactive = mostly below about 43%
Cycloheximide cs: Cycloheximide Counterscreen for Small Molecule Inhibitors of Shiga Toxin; cell reporter, cycloheximide protein synthesis inhibition counterscreen; max response, %; 300,000 tested, 12% active; AID 2314, 2010; in the data active = max response mostly above about 13%, no sharp cut-off; inactive = mostly below about 14%; note: read at 38.3 µM for the half of the compounds with a filed dose
Giardia FBPA inh: qHTS Assay for Inhibitors of Fructose-1,6-bisphosphate Aldolase from Giardia Lamblia. A8B2U2. purified Giardia FBPA. Potency, µM (top dose mostly 59.6 µM), most hits filed as inhibitors. 290,000 tested, 0.71% active. AID 2451, 2010; note: nearly all actives have a fitted effect of over 55% in size
Target sequence (A8B2U2 whole entry, looked up): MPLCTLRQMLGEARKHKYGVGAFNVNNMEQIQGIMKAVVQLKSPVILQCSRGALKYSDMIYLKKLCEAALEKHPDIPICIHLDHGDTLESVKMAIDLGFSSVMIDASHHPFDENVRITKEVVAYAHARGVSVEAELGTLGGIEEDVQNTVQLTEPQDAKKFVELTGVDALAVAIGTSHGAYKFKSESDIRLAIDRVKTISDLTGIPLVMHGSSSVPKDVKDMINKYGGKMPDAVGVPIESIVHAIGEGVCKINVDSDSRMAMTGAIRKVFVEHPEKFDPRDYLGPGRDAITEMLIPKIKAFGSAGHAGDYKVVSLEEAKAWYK
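Giardia FBPA (40 nM reagent) was preincubated 10 min at RT with compound (up to 57.5 uM final), then substrate plus GAPDH/TPI/NAD/arsenate coupling system with diaphorase/resazurin was added; resorufin fluorescence (525/598 nm) was read after 20 min.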
Pf growth 48h: Primary qHTS for delayed death inhibitors of the malarial parasite plastid, 48 hour incubation; P. falciparum luciferase growth in erythrocytes, 48 h; Potency, µM (titrated, usually from 28.7 µM), actives largely listed as inhibitors; 310,000 tested, 5.9% active; AID 504832, 2011
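Compounds are pin-transferred into medium, infected erythrocytes (2% hematocrit, 0.1% parasitemia final) are added, and plates sit one parasite generation at 37 C in 5% CO2. Detection reagent is then added and luminescence measured.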
NS1 inh: qHTS Assay for Inhibitors of Influenza NS1 Protein Function; 270,000 tested, 0.4% active; Potency, µM (series often up to 46.1 µM); calls by dose curve; note: actives are rising curves; nearly all actives have a fitted effect of over 50% in size
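Compounds were scored for reversing the slow growth caused by influenza A NS1 in S. cerevisiae, measured by optical density at 600 nm. Assay medium contained 2% galactose at pH 6.0; NS1-free yeast of the same strain were the positive control.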
Pf growth 96h: Primary qHTS for delayed death inhibitors of the malarial parasite plastid, 96 hour incubation | 320,000 tested, 6.9% active | Potency, µM (series often up to 28.7 µM), actives largely listed as inhibitors | P. falciparum luciferase reporter growth, 96 h
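Delayed-death screen, second-generation endpoint: infected erythrocytes, 2% hematocrit, 0.05% parasitemia final; 96 hours at 37 C, 5% CO2; luciferase detection reagent; luminescence decrease equals reduced growth.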
Each line names hits and unclear results; the compound was inactive in the other large screens. Unless noted, calls come from the whole dose curve; as a rule, active = well fitted curve in the direction sought with a large enough effect; inconclusive = small, poorly fitted or top-dose-only effect, or another doubt; inactive = no such curve, though single readings can be large; an effect the other way counts as inactive or inconclusive.

Clc1ccc(Nc2nc(N3CCOCC3)nc(N3CCOCC3)n2)cc1Cl	Pf growth 48h inconclusive, Pf growth 96h 13µM (no result: Giardia FBPA inh)
CCOC(=O)c1c(C)[nH]c(C(=O)OCC(=O)Nc2cccnc2Cl)c1C	none (no result: Shiga inhibitor, Cycloheximide cs, Giardia FBPA inh, NS1 inh)
O=C(Nc1ccc(N=Nc2ccccc2)cc1)c1ccc(Cl)cc1Cl	none
Cc1ccc(C(=O)N2CCC3(CC2)Oc2ccc(Cl)cc2C(=O)C32CC(c3ccccc3)=NO2)s1 (stereo not given)	Pf growth 48h inconclusive, Pf growth 96h inconclusive
O=C(Nc1ccc(Br)cc1)c1cnccn1	Cycloheximide cs 32
COc1ccc(C(=O)O/N=C2\CCS(=O)(=O)c3sccc32)cc1	none
Cc1nn(CC(=O)NCC(C)c2ccccc2)c(=O)c2cc(-c3ccccc3)nn12 (stereo not given)	none (no result: Giardia FBPA inh)
COc1ccc(C(=O)Nc2ccnn2C2CCN(Cc3cccnc3)CC2)cc1	none
CC(=O)N1c2ccc(S(=O)(=O)NCC3CCC(C(=O)NCc4ccco4)CC3)cc2CC1C (stereo not given)	Pf growth 96h inconclusive
c1cc2[nH]snc2c2nc(C3CC3)nc12	Cycloheximide cs 28, Giardia FBPA inh inconclusive
COCCn1c(C)cc(/C=C(\C#N)C(=O)OC(C)C(=O)Nc2ccc(NC(C)=O)cc2)c1C (stereo not given)	none (no result: Shiga inhibitor, Cycloheximide cs, Giardia FBPA inh, NS1 inh)
Cc1cc(C)c(NC(=O)C2CC(=O)N(c3ccc4c(c3)OCCO4)C2)c(C)c1 (stereo not given)	Cycloheximide cs 26 (no result: Pf growth 48h)
COc1ccc2[nH]c(=O)c(CNc3ccccc3)cc2c1	Shiga inhibitor 73, Cycloheximide cs 43, Giardia FBPA inh inconclusive, Pf growth 96h inconclusive
CCOC(=O)C1CCN(C(=O)COc2ccc(N(C)S(=O)(=O)c3ccc(C)cc3)cc2)CC1	none
CCN(CC)CCC(c1ccc(N(C)C)cc1)c1c(OC)cc(OC)c2ccc(=O)oc12 (stereo not given)	Pf growth 48h 12µM, Pf growth 96h inconclusive
O=C(/C=C/c1cccc([N+](=O)[O-])c1)Nc1ccc(Cl)cn1	none
O=C(O)c1cc(Nc2nc(N3CCOCC3)nc(N3CCOCC3)n2)ccc1Cl	none
CCCCCc1cc(O)c2c(C)cc(=O)oc2c1	Cycloheximide cs 13, Pf growth 48h 2.6µM
COc1cccc(S(=O)(=O)N2CCN(S(=O)(=O)c3ccc4c(c3)OCCO4)CC2)c1	none (no result: Giardia FBPA inh, Pf growth 48h, NS1 inh, Pf growth 96h)
CC1(C)Cc2nc3sc4c(N(CCO)CCO)nnnc4c3cc2CO1	Shiga inhibitor 78, Cycloheximide cs 29 (no result: NS1 inh)
Cc1cccc(NC(=O)c2cc(-c3cc(C)cc(C)c3O)n[nH]2)c1	Shiga inhibitor 39.5, Cycloheximide cs 13.1, Pf growth 48h inconclusive, Pf growth 96h inconclusive
CC(=O)N1CCN(Cc2nc3cc(NC(=O)C4CCCCC4)ccc3n2C)CC1	Pf growth 96h 1.9µM
COc1cc(NCC[C@@H]2CCCCN2)c2ncccc2c1	none (no result: Shiga inhibitor, Cycloheximide cs, Giardia FBPA inh, Pf growth 48h, Pf growth 96h)
COc1ccccc1N(Cc1cc2ccc(C)cc2[nH]c1=O)C(C)=O	Pf growth 96h inconclusive
COc1ccc(NC(=O)CN2CCN(Cc3ccc4c(c3)OCO4)CC2)cc1OC	Giardia FBPA inh 18µM (no result: Pf growth 96h)
CN1C(=O)C(O)(CC(=O)c2cccc(-n3cccc3)c2)c2ccccc21 (stereo not given)	Pf growth 48h 9.3µM
O=C(Nc1nc2ccccc2s1)c1ccccc1[N+](=O)[O-]	Shiga inhibitor 60, Cycloheximide cs 46, Pf growth 96h inconclusive
Oc1ccc(N2CCN(c3ncnc4sc(-c5ccccc5)cc34)CC2)cc1	Pf growth 48h inconclusive, Pf growth 96h 15µM (no result: NS1 inh)
COC(=O)C(C)N1C(=O)S/C(=C/c2cc(C)n(C(C)C)c2C)C1=O (stereo not given)	Shiga inhibitor 106, Cycloheximide cs 38
CC(C)C(=O)N=c1sc2cccc(F)c2n1C	Cycloheximide cs 10
O=C(N/N=C/c1ccc2nccnc2c1)c1ccccc1O	Cycloheximide cs 15.5
COc1cccc(CS(=O)(=O)c2nnnn2-c2ccccc2)c1	none (no result: Shiga inhibitor, Cycloheximide cs, Pf growth 48h, NS1 inh, Pf growth 96h)
O=C(c1ccccc1)c1nc2ccccc2n(CCCn2c(=O)c(C(=O)c3ccccc3)nc3ccccc32)c1=O	Pf growth 48h 3.7µM, Pf growth 96h inconclusive
O=C1CCC(=O)N1OCCCOc1ccc2c(c1)CCC2	Cycloheximide cs 10 (no result: Pf growth 96h)
Cc1ccc2c(COC(=O)c3ccccc3Br)cc(=O)oc2c1	Shiga inhibitor 98, Cycloheximide cs 34
S=C(Nc1ccccn1)NC1CCCCC1	Pf growth 48h inconclusive, Pf growth 96h inconclusive
Cc1ccsc1/C=N/N=C/c1sccc1C	Cycloheximide cs 48, Pf growth 96h 8.3µM (no result: Shiga inhibitor)
CCOc1ccc(NCc2cc3cc(OC)ccc3[nH]c2=O)cc1	Giardia FBPA inh inconclusive
CCOc1ccc(C(NC(=O)c2ccco2)c2ccc(OC)c(OC)c2)cc1 (stereo not given)	none (no result: Pf growth 96h)
CC1(C)Cc2nc3sc4c(SCC(=O)NCc5ccccc5)ncnc4c3cc2CO1	none (no result: Pf growth 48h)
CCCCn1c(=O)n(CC(=O)Nc2ccc(C)c(Cl)c2)c(=O)c2c1ncn2Cc1ccco1	Pf growth 48h 12µM, Pf growth 96h 4.7µM
O=C(COc1ccc(S(=O)(=O)N2CCCCC2)cc1)N1CCCC1	Pf growth 48h inconclusive
CCN(CC)CCCNC(=O)c1cc(-c2ccc(Cl)cc2)on1	Pf growth 48h inconclusive
Cc1cc(C)c(O)c(-c2cc(C(=O)NCc3ccccc3)[nH]n2)c1	Pf growth 96h inconclusive (no result: Pf growth 48h)
c1ccc2[nH]c(CSc3nc4ccccc4o3)nc2c1	Shiga inhibitor 137, Cycloheximide cs 42
CCCNC(=O)c1oc2ccc3c(c2c1C)C=CC(C)(C)O3	Shiga inhibitor 76, Cycloheximide cs 49
CCOc1ccc(-c2[nH]ncc2-c2ccc(OC)c(OC)c2)c(O)c1	Pf growth 48h inconclusive, NS1 inh inconclusive
Cc1ccc(CNc2oc(COc3ccccc3Cl)nc2C#N)cc1	none
C/C=C(\C)C(=O)N[C@@H](c1ccccc1)[C@@H](O)C(=O)O[C@H]1C[C@@]2(O)[C@@H](OC(=O)c3ccccc3)C3[C@](C)(C(=O)[C@H](OC(C)=O)C(=C1C)C2(C)C)[C@@H](O)C[C@H]1OC[C@@]31OC(C)=O (stereo not given in full)	Pf growth 48h inconclusive, Pf growth 96h 0.033µM

Compound activity as filed in PubChem.
